The values below come from PubChem BioAssay AID686921 (National Center for Advancing Translational Sciences (NCATS), 2013).

Each structure is given as a SMILES string. Unmarked numbers belong to inactive results. Active and inactive are the calls of the source. Calls follow the shape of the dose curve; as a rule, active = well fitted curve in the direction sought with a large enough effect; inconclusive = small, poorly fitted or top-dose-only effect, or another doubt; inactive = no such curve, though single readings can be large or run the other way.

The experiment is described as follows: qHTS screen for inhibitors of ELG1-dependent DNA repair in human embryonic kidney (HEK293T) cells expressing luciferase-tagged ELG1: 5FU Viability Assay for probe SAR. The following applies: HEK293T ELG1-luc, CellTiter-Glo viability, 16 h; series mostly up to 46.1 µM; activity change, negative = inhibition: at the top concentration. The source says:
Cancer cells divide rapidly compared to normal cells in the body. During cell division, cancer cells need to duplicate their genome by DNA replication. The failure of genome duplication leads to cancer cells' death. Therefore, inhibitors of DNA replication could specifically kill cancer cells. Based on this concept, many chemotherapeutic agents were developed and have been used to treat cancer patients. However, there are a limited number of agents available in the clinical setting, and some of those that do exist have low efficacy and severe side effects. Therefore, if we can find the compounds that effectively block DNA replication either by directly damaging DNA or by inhibiting other cellular mechanisms, the options for cancer treatment will be broadened. With this in mind, we developed a quantitative high-throughput ELG1-luciferase reporter gene assay. Small molecules that specifically block ELG1 function in response to DNA damage can be identified by monitoring the suppression of luciferase activity. Since ELG1 defines a pathway for repairing DNA damage, agents blocking ELG1 function can be used to sensitize cancer cells to chemotherapeutic agents whose mechanism of action involves the induction of DNA damage. Cytotoxicity of the active compounds in the ELG1 qHTS assay (AID 493107) was assessed using the CellTiter-Glo Luminescent Cell Viability Assay kit (Promega, USA). CellTiter-Glo measures the intracellular ATP present in metabolically active cells using Ultra-Glo as the luciferase to detect ATP levels. In brief, the luciferase in the buffer catalyzes the oxidation of luciferin to oxyluciferin and light which is dependent on ATP. […] DMSO and wells with media alone were used as positive and negative controls, respectively. Inactivity to this assay is the desirable outcome. NIH Molecular Libraries Probe Production Network [MLPCN] NIH Chemical Genomics Center [NCGC] MLPCN Grant: R03 MH092164 Assay Provider: Kyungjae Myung, NHGRI, NIH
ELG1-luc HEK293T cells will be seeded in 1536-well plates at a density of 2,000 cells/well. Approximately 5 hours after plating, compounds will be added to the plate by pin tool transfer and 5-fluorouridine will be added by FRD dispenser (final concentration of 5-fluorouridine =10 µM). 16 hours following the addition of the compounds, cell viability will be measured using CellTiter Glo.
A general note: Quantitative high-throughput screening tests each substance at several concentrations.
In the case of `COC(=O)c1ccc(Nc2nc(-c3ccncc3)nc3ccccc23)cc1OC`, the “activity change, negative = inhibition” value was 34%.
Still for that read-out and setting: the result for `Fc1cc(Nc2nc(-c3ccncc3)nc3ccccc23)ccc1OC(F)(F)F` reads 26.8%; that for `Fc1cc(Nc2nc(-c3ccncc3)nc3ccccc23)ccc1-c1cncnc1`, 13.4%.
Still for that read-out and setting: the result for `Fc1ccc(Nc2nc(-c3ccnc(C(F)(F)F)c3)nc3ccccc23)cc1F` reads 11.1%; that for `Fc1ccc(Nc2nc(-c3ccncc3)nc3ccccc23)cc1F`, 57.5%; that for `Cc1cc(-c2nc(Nc3ccc(F)c(F)c3)c3ccccc3n2)cc(C)n1`, 30.7%.
Regarding `Fc1ccc(-c2nc(-c3ccncc3)nc3ccccc23)cc1F`, the “activity change, negative = inhibition” value was -9.33%.
On to `COc1ccc(-n2c(C)c(C(C)=O)c3ccccc32)cc1`, for which the call was inactive.
Take `COc1cc(Nc2nc(-c3ccncc3)nc3ccccc23)ccc1Cl`: the “activity change, negative = inhibition” value is 2.26%.
As to `Fc1cc(Nc2nc(-c3ccncc3)nc3ccccc23)ccc1-c1ccc(F)c(F)c1F`, the “activity change, negative = inhibition” value was 20.8%.
Turning to `COc1cc(-c2nc(Nc3ccc(F)c(F)c3)c3ccccc3n2)c(F)cn1`, the “activity change, negative = inhibition” value was -19.9%.
Take `COc1cnccc1-c1nc(Nc2ccc(F)c(F)c2)c2ccccc2n1`: the “activity change, negative = inhibition” value was -5.9%.
Take `COc1ccc(Nc2nc(-c3ccncc3)nc3ccccc23)cc1F`: the “activity change, negative = inhibition” value was 0.644%.
Still for that read-out and setting: with `Fc1cc(Nc2nc(-c3ccncc3)nc3ccccc23)ccc1-c1cccc(C(F)(F)F)c1` the figure was -24.6%; with `Fc1ccc(Nc2cc(-c3ccccc3)nc(-c3ccncc3)n2)cc1F`, 35.2%; with `Fc1ccc(-c2ccc(Nc3nc(-c4ccncc4)nc4ccccc34)cc2F)c(Cl)c1`, -26.9%.
The same measure, in the same setting: with `Fc1cc(Nc2nc(-c3ccncc3)nc3ccccc23)ccc1C(F)(F)F` the figure was 4.15%; with `c1ccc2c(Nc3ccn[nH]3)nc(-c3ccncc3)nc2c1`, -25.2%; with `Fc1cc(Nc2nc(-c3ccncc3)nc3ccccc23)ccc1-c1cccc(OC(F)F)c1`, -3.5%.
As for `Fc1cc(Nc2nc(-c3ccncc3)nc3ccccc23)ccc1N1CCNCC1`, the “activity change, negative = inhibition” value was -13.6%.
The same measure, in the same setting: with `Fc1cccc(Nc2nc(-c3ccncc3)nc3ccccc23)c1` the figure was 20.6%; with `Cc1noc(C)c1-c1ccc(Nc2nc(-c3ccncc3)nc3ccccc23)cc1F`, -90.5%; with `Cc1cnccc1-c1nc(Nc2ccc(F)c(F)c2)c2ccccc2n1`, 30.7%.
In the case of `Fc1cc(Nc2nc(-c3ccncc3)nc3ccccc23)ccc1-c1cccc(OC(F)(F)F)c1`, the “activity change, negative = inhibition” value was -29.3%.
As to `COc1ccc(-c2nc(Nc3ccc(F)c(F)c3)c3ccccc3n2)cc1`, the “activity change, negative = inhibition” value was -12.5%.
`Fc1ccc(-c2ccc(Nc3nc(-c4ccncc4)nc4ccccc34)cc2F)c(F)c1`: the “activity change, negative = inhibition” value was -9.69%.
On the same count and under the same terms, the result for `Fc1cc(Nc2nc(-c3ccncc3)nc3ccccc23)ccc1-c1ccc2[nH]ncc2c1` reads -0.733%; that for `Cc1nc2ccc(Nc3nc(-c4ccncc4)nc4ccccc34)cc2s1`, 30.3%.
With `COc1ccc(-n2c(C)c(C(C)=O)c3cc(O)ccc32)cc1`, the “activity change, negative = inhibition” value was -9.12%.
Still for that read-out and setting: with `Fc1ccc(Nc2nc(-c3ccncc3Cl)nc3ccccc23)cc1F` the figure was 35.1%; with `Fc1cc(Nc2nc(-c3ccncc3)nc3ccccc23)ccc1N1CCCCC1`, -92.1%; with `Fc1ccc(Nc2nc(-c3ccncc3F)nc3ccccc23)cc1F`, 29.9%.
With `COc1nccc(-c2nc(Nc3ccc(F)c(F)c3)c3ccccc3n2)c1OC`, the “activity change, negative = inhibition” value was 6.79%.
Still for that read-out and setting: the result for `Fc1cc(Nc2nc(-c3ccncc3)nc3ccccc23)ccc1-c1cn[nH]c1` reads 30.4%.
Same read-out and setting: with `CSc1ccccc1-c1ccc(Nc2nc(-c3ccncc3)nc3ccccc23)cc1F` the figure was -8.99%; with `Fc1ccc(Nc2nc(-c3ccnc(N4CCCCC4)c3)nc3ccccc23)cc1F`, 4.06%; with `Fc1cc(Nc2nc(-c3ccncc3)nc3ccccc23)ccc1-c1cccnc1`, -10.6%.
Turning to `Fc1cc(Nc2nc(-c3ccncc3)nc3ccccc23)ccc1-n1cncn1`, the call was inactive.
Consider `COc1cc(-c2nc(Nc3ccc(F)c(F)c3)c3ccccc3n2)cc(OC)n1`, for which the “activity change, negative = inhibition” value was 18.8%.
Consider `COc1cc(Nc2nc(-c3ccncc3)nc3ccccc23)ccc1NS(C)(=O)=O`, for which the “activity change, negative = inhibition” value was 27.9%.
